Compound activity as filed in PubChem BioAssay.
Rows were chosen to be rich in hits. Some 3.3% of all compounds tested hit in one or more screens of this group.
Arbovirus inh: antivirals against arbovirus infection, primary screen, cell-based, full library, 10K replicate subset. inhibition, % at 10 µM. 200,000 compounds, 0.37% hits. arbovirus infection cell-based antiviral screen; in the data active means inhibition above about 30%
WT yeast gro inh: growth inhibition of WT strain, primary screen, mitochondrial fusion inhibitor project, WT and mutant strains, chemical genetic; mitochondrial fusion phenotypic screen; inhibition, % at 10 µM; 190,000 compounds, 2.1% hits; AID 1362, 2008; in the data active means inhibition above about 58%; tested in S. cerevisiae
ROMK mod: ROMK potassium channel modulators, primary screen, cell-based, thallium flux, MLSMR library; ATP-sensitive inward rectifier potassium channel 1 (Homo sapiens), P48048; Tet-inducible ROMK, thallium flux fluorescence; actives lie on both sides; B-score at 10 µM; 130,000 compounds, 2% hits;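 active means signal ratio slope over the read window, or its plate-corrected B-score, at least 3 SD from the plate mean, either direction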;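 further: B-score of the F/F0 ratio slope over 7 to 12 s after thallium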
Target sequence (P48048 whole entry, looked up): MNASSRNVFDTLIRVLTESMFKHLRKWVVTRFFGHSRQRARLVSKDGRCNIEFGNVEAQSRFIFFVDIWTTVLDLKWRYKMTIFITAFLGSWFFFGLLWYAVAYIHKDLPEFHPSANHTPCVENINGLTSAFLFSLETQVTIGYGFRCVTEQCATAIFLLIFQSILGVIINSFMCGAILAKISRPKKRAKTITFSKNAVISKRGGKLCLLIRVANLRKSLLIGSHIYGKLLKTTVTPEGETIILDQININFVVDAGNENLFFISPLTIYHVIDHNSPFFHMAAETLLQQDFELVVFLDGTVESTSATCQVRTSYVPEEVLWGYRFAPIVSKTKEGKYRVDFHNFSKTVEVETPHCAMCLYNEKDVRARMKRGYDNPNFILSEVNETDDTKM
PERK inhibitor: block of dimerizer-induced PERK translation repression, primary screen, PERK inhibitor project, CHO PERK-DD cells, SEAP luminescence, HTS | Eukaryotic translation initiation factor 2-alpha kinase 3 (Homo sapiens), Q9NZJ5 | CHO PERK-DD fusion, SEAP luminescence translation reporter | inhibition, % at 5.6 µM | 220,000 compounds, 0.17% hits | AID 1416, 2008;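 active means inhibition above the mean inhibition of all tested compounds plus 3 SD, set separately per screening campaign, cut at about 2.9% in these data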;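 further: PERK kinase domain activated by AP20187 dimerizer at 100 nM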
Numbers stand for hits; - = inactive; . = no result given.

SMILES | Arbovirus inh | WT yeast gro inh | ROMK mod | PERK inhibitor
CCOC(=O)C1CCCN(C(=S)Nc2ccc(OC)cc2)C1 (centres undefined) | - | - | - | -
COC(=O)c1c(NC(=O)c2c(-c3ccccc3Cl)noc2C)sc2c1CCC2 | - | 75 | - | -
CSc1ccc(-c2nc(CSCC(=O)N3CCOCC3)c(C)o2)cc1 | - | - | . | -
Cc1ccc(C)c(N2CCN(S(=O)(=O)c3ccc4c(c3)CCC(=O)N4)CC2)c1 | - | - | - | -
Cc1ccc(C(=O)NCC(=O)NCC(=O)OCC(=O)c2cccs2)cc1 | - | - | - | -
CC(=O)N(O)CCCCCNC(=O)CCC(=O)N(O)CCCCCNC(=O)CCC(=O)N(O)CCCCCN | - | - | . | -
Cc1ccc(-c2nnc(OCc3cccnc3)c3ccccc23)cc1 | - | - | - | -
O=C(Cn1nc2ccccc2n1)N/N=C/c1ccc(F)cc1 | . | . | - | -
Cc1ccccc1NC(=O)CSCC(=O)Nc1ccccc1C | - | - | - | -
CCCCS(=O)(=O)Nc1ccc(Cc2ccncc2)cc1 | - | - | . | -
O=C(O)CSc1nc(-c2ccccc2)nc2c1oc1ccccc12 | - | - | . | -
O=C(O)c1ccc(-c2nc(-c3ccc(Cl)cc3Cl)cs2)cc1 | - | - | - | -
Clc1cccc(CSc2ccc(-c3cccnc3)nn2)c1 | - | - | . | -
CCCN1C(=O)c2ccccc2NC1c1ccc(OC)c(CSc2ccccn2)c1 (centres undefined) | - | 64 | . | -
CC(C)Cc1nc(N2CCN(C(=O)C(C)C)CC2)c(C#N)c2c1CCC2 | - | - | - | -
COC(=O)c1cc(=O)n(CCc2ccc(OC)cc2)c(=Nc2ccc(F)c(Cl)c2)s1 | - | - | . | -
CN(C)CCCN(C(=O)c1ccc2c(c1)CCCC2)c1nc2ccc(F)cc2s1 | - | 87 | . | -
CC(C)CSC1=NSC2=NC(=O)/C(=C\c3coc4ccccc4c3=O)C(=N)N12 | 52 | - | . | -
Clc1ccc2ncc(-c3nnnn3-c3ccccc3)c(-c3ccccc3)c2c1 | - | 70 | - | -
COc1ccccc1N1CCN(c2nc(C)nc3c2oc2ccccc23)CC1 | - | 75 | . | -
CCCCC(=O)Nc1nc2ccc(C(=O)OC)cc2s1 | - | - | - | -
O=C(CCS(=O)(=O)CCN1CCOCC1)NCNC(=O)CCS(=O)(=O)CCN1CCOCC1 | - | - | - | -
CC1CCN(S(=O)(=O)c2ccc(Oc3ccc([N+](=O)[O-])cc3)cc2)CC1 | - | 61 | . | -
Nc1c(-c2ccccc2)c(CSc2nc3ccccc3[nH]2)nn1-c1cccc(Cl)c1 | 34 | 71 | - | -
FC(F)(F)c1cc(-c2ccccc2)nc(NC2CCCC2)n1 | - | 86 | - | -
SMILES | Arbovirus inh | WT yeast gro inh | ROMK mod | PERK inhibitor
COc1cc2nc(C3CCC3)nc(N3CCN(c4ccccn4)CC3)c2cc1OC | - | - | - | -
COc1cc(-c2nnc(SCc3c(F)cccc3Cl)o2)cc(OC)c1OC | - | 64 | . | -
CCC1(CC)Cc2ccccc2C(Nc2c(C)n(C)n(-c3ccccc3)c2=O)=N1 | - | - | - | -
CCOC(=O)c1c(C)[nH]c(C)c1C(=O)CSc1nnc(-c2ccncc2)n1C | - | 65 | . | -
O=C(c1ccc(C#Cc2ccccc2)o1)N1CCN(c2ccccn2)CC1 | - | 69 | - | -
CC(=O)N/N=C/c1cc(C(C)C)cc(/C=N/NC(C)=O)c1O | - | - | -3.3 | -
O=C(O)c1cccnc1Sc1ccccc1Cl | . | . | . | 3.2
CCc1ccc2c(c1)C(c1ccc(N3CCOCC3)cc1)=NNC(c1ccncc1)=N2 | - | 68.2 | - | -
CCOCCCNC(=S)NCCNc1nc2c(C)cccc2cc1C#N | 30.5 | - | . | -
O=S(=O)(Nc1ccccc1N1CCCCC1)c1ccc(F)cc1 | . | . | . | 3.2
CCCCn1nnnc1SCC(=O)NNC(=O)c1ccco1 | - | - | - | -
CCCCN(CCCC)CC(O)COc1ccccc1Br (centres undefined) | 39 | - | . | -
Cc1nc2c(=O)n(C)c(=O)n(C)c2nc1Cl | - | 58 | . | -
COCc1[nH][nH]c(=O)c1/C=N/N1CCOCC1 | - | - | - | -
Cc1ccccc1N=C1NC(=O)/C(=C/c2cccn2-c2cccc(C(=O)O)c2)S1 | 76 | - | - | -
